The source made the active and inactive calls.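 Rule for the calls: active = compounds that kill cultured T. brucei parasites with a half-maximal potency under 200 micromolar; inactive = compounds with no measurable potency.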
Assay: Confirmatory Assay to Find Inhibitors of T. brucei phosphofructokinase: T. brucei in vitro Parasite Assay
Conditions: T. brucei brucei culture viability, Alamar Blue, 72 h
Excerpt: Various species of the protozoan family Trypanosomatidae are responsible for a range of serious human diseases in tropical and subtropical areas of the world. […] Many of the disorders caused by trypanosomatids are fatal if left untreated, but most currently used drugs are inefficient and toxic. […] Oxidative metabolism involving the mitochondrial tricarboxylic acid cycle and oxidative phosphorylation are repressed in these parasites, and recent RNA interference (RNAi) experiments have shown that even partial depletion of certain individual glycolytic enzymes can lead to the death of cultured parasites. One such glycolytic enzyme, phosphofructokinase (PFK), catalyzes the formation of fructose-1,6-bisphosphate (F1,6BP) and ADP from fructose-6-phosphate (F6P) and ATP, and in many metabolic circumstances makes an important contribution to the control of flux through the glycolytic pathway. As a specific glycolytic target, PFK is particularly attractive as it catalyzes the first irreversible step in glycolysis, and structural and kinetic studies have shown very substantial and essential differences from corresponding host enzymes, allowing for the discovery of parasite-selective inhibitors. Selected active compounds were additionally tested in a well-validated in vitro parasite assay to determine the relative potencies of lead compounds against live T. brucei cultures. H Chemical Genomics Center [NCGC] NIH Molecular Libraries Probe Centers Network [MLPCN] MLPCN Grant: MH092153-01 Assay Submitter (PI): Malcom Walkinshaw, University of Edinburgh
Dilutions of T. brucei brucei were incubated in modified Iscove's cell culture medium (supplemented with 10% FBS, 0.05 mM bathocuproine sulfonate, 1.5 mM L-cysteine, 1 mM hypoxanthine, 0.2 mM 2-mercaptoethanol, 1 mM sodium pyruvate and 0.16 mM thymidine) with titrations of compound for 72 hours. The cell density is adapted so that after 72 hours of incubation, the cells are at the end of the logarithmic growth phase (~5x104 tryps/mL). General morphology and motility were recorded after incubation, and Alamar Blue dye was added as a fluorescent marker of viability (ex530/em590) and read on a fluorescent plate reader following 4 hrs of incubation at 37 degrees C. The results of this assay were used to prioritize medicinal chemistry efforts in conjunction with the human cell toxicity assay to give a measure of relative parasite/host toxicity ratio.
With O=C(Cc1ccc(Cl)c(Cl)c1)Nc1ccc(S(=O)(=O)Nc2ccc(C(=O)O)cc2)cc1 the outcome was “inactive”. With Cc1cc(NS(=O)(=O)c2ccc(NC(=O)Cc3ccc(Cl)c(Cl)c3)cc2)on1 the Potency was 157 µM (active). In the case of Cc1cc(NS(=O)(=O)c2ccc(NC(=O)Cc3ccc(Cl)c(F)c3)cc2)no1, the Potency is reported as 38.9 µM (active). For O=C(Cc1ccc(Cl)c(Cl)c1)Nc1ccc(S(=O)(=O)Nc2cccc(C(=O)O)c2)cc1, the Potency was 105 µM (active). In the case of COc1ccc(CC(=O)Nc2ccc(S(=O)(=O)Nc3cc(C)on3)cc2)cc1OC, the outcome is reported as “inactive”. In the case of O=C(Cc1ccc(Cl)c(Cl)c1)Nc1ccc(S(=O)(=O)Nc2ccon2)cc1, the Potency is reported as 16.3 µM (active). For Cc1cc(NS(=O)(=O)c2ccc(NC(=O)Cc3ccc(Cl)c(Cl)c3)cc2)no1, the Potency was 26.8 µM (active).

Reference: PubChem BioAssay AID588333 (National Center for Advancing Translational Sciences (NCATS), 2011)
